Results as given in PubChem BioAssay (NCATS).
Results filed as inconclusive are left out. Active and inactive are the calls of the source. The call rests on the fitted dose curve; in most records, active means well fitted cell-killing curve with a large enough effect; inconclusive means small, poorly fitted or top-dose-only effect, or effect the other way; inactive means flat fitted curve, though single readings scatter.

tested on: CASKI; test: Primary qHTS to identify gynecologic anti-cancer compounds using libraries of approved drugs and bioactive compounds (AID 1345084); conditions: Gynecologic cancer cell panel viability, ATPlite luminescence, 48 h; series mostly up to 57.5 µM; activity change, negative = cytotoxicity: at the top concentration; further: nearly all actives have a fitted effect of over 55% in size
Outline: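 Luminescence from the ATPlite ATP-monitoring reagent indicates viable cell number; lower signal means cytotoxicity. Cells received compound 16 h after seeding and were exposed for 48 h across five concentrations.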
On the % scale 0 is the no-effect control and ±100 the full control effect.

SMILES	activity change, negative = cytotoxicity
COC(=O)C12C(=O)C(C)=C(O)C1(C)C(C)=CC1C34CCC(OC3=O)C(C)(C)C4CCC12C (stereo not drawn)	-0.947% [at 25.3 µM] (inactive)
CC(C)=CCCC1(C)Oc2cc3c(c4c2C2C(O4)C(C)(O)CCC21)CN(C(CCC(=O)O)C(=O)O)C3=O (stereo not drawn)	0.0987% [at 25.3 µM] (inactive)
Cc1cc(Nc2ncc(Cl)c(Nc3ccccc3S(=O)(=O)C(C)C)n2)c(OC(C)C)cc1C1CCNCC1	-0.414% (inactive)
CC(=O)OC1C(O)CC(O[C@@H]2O[C@H](CO)[C@@H](O)[C@H](O)[C@H]2O)C2CCC3C(=O)OC(c4ccoc4)CC3(C)C21 (stereo partly drawn)	0.152% [at 25.3 µM] (inactive)
NC(=O)c1ccc(OCC2NC(=O)C3CCCN3C2=O)cc1 (stereo not drawn)	0.424% (inactive)
COc1cc(COC2OC(CO)C(O)C(O)C2O)cc(OC)c1O (stereo not drawn)	-8.85% [at 38.5 µM] (inactive)
C[C@@H]1O[C@@H](O[C@H]2[C@H](OC(=O)C34CCC5(C)C(=CCC6C7(C)CC(O)C(O[C@@H]8O[C@H](C(=O)O)[C@@H](O)[C@H](O)[C@H]8O)C(C)(C(=O)O)C7CCC65C)C3CC(C)(C)CC4O)O[C@H](C)[C@@H](O)[C@@H]2O)[C@H](O)[C@@H](O[C@@H]2OC[C@](O)(CO)[C@H]2O[C@@H]2O[C@H](CO)[C@@H](O)[C@H](O)[C@H]2O)[C@H]1O (stereo partly drawn)	3.56% [at 6.55 µM] (inactive)
CCC(C)C(=O)O[C@@H]1[C@@H](O)[C@@H](O[C@H]2O[C@H](CO)[C@@H](O)[C@H](O)[C@H]2O)O[C@H](CO)[C@H]1O (stereo partly drawn)	4.16% [at 25.3 µM] (inactive)
CC1(C)CC[C@]2(C(=O)O[C@@H]3O[C@H](CO)[C@@H](O)[C@H](O)[C@H]3O)CC[C@]3(C)C(=CCC4[C@@]5(C)C[C@@H](O)[C@H](O)C(CO)(CO)C5CC[C@]43C)C2[C@@H]1O (stereo partly drawn)	-3.05% [at 25.3 µM] (inactive)
O=C(O)CCc1cccc(O[C@@H]2O[C@H](CO)[C@@H](O)[C@H](O)[C@H]2O)c1O	4.89% [at 38.5 µM] (inactive)
CC(C)C1=CC2=CCC3[C@](C)(CCC[C@@]3(C)C(=O)O)C2CC1O (stereo partly drawn)	10.7% [at 38.5 µM] (inactive)
CC1OC(O[C@H]2[C@@H](O)C[C@@]3(C)C([C@H](O)C[C@]4(C)C3CC=C3C5CC(C)(C)CC[C@]5(C(=O)OC5OC(CO)C(O)C(O)C5OC5OCC(OC6OCC(OC7OCC(O)C(O)C7O)C(O)C6O)C(OC6OCC(O)(CO)C6O)C5O)CC[C@]34C)[C@]2(C)CO)C(O)C(O)C1O (stereo partly drawn)	1.71% [at 6.55 µM] (inactive)
C=C1C(=O)OC2CC(C)=C(C(C)CCCO[C@@H]3O[C@H](CO)[C@@H](O)[C@H](O)[C@H]3O)C(O)C12 (stereo partly drawn)	3.93% [at 25.3 µM] (inactive)
CC(=O)OCC(=O)O[C@@H]1[C@H]2[C@@H](OC(=O)c3ccccc3)[C@@H](C)C[C@]2(O)[C@H](OC(C)=O)C2(C)[C@H]3CC(C)(C)C(=O)[C@@H]3CC1(OC(C)=O)[C@@H]2OC(C)=O (stereo partly drawn)	12.7% [at 25.3 µM] (inactive)
CC(CCC1(O)OC2CC3C4CCC5CC(O[C@@H]6O[C@H](CO)[C@@H](O)[C@H](O)[C@H]6O[C@@H]6OC[C@@H](O)[C@H](O)[C@H]6O)C(O)CC5(C)C4CCC3(C)C2C1C)CO[C@@H]1O[C@H](CO)[C@@H](O)[C@H](O)[C@H]1O (stereo partly drawn)	14.6% [at 11.6 µM] (inactive)
CC1[C@@H](O)[C@@H](O)C2[C@]3(C)C(C[C@H]4OC(=O)[C@H](O)[C@]1(O)[C@@]24C)C(C)(O)C[C@H](O)[C@H]3O (stereo partly drawn)	5.94% [at 25.3 µM] (inactive)
C=C[C@@]1(C)CC(=O)C2[C@](C)(O1)[C@@H](OC(C)=O)[C@@H](O)[C@H]1C(C)(C)CCC[C@]21C (stereo partly drawn)	-3.47% [at 11.6 µM] (inactive)
CCS(=O)(=O)N1CCC([C@@H](C)n2c(C)c(C(=O)NCc3c(OC)cc(C)[nH]c3=O)c3ccccc32)CC1	8.99% (inactive)
COc1cc(/C=C/C(=O)OC(C)(C)C(OC2OC(CO)C(O)C(O)C2O)C(=O)OCc2ccc(OC3OC(CO)C(O)C(O)C3O)cc2)ccc1O (stereo not drawn)	-0.204% [at 25.3 µM] (inactive)
C=C1CCC2C(C)(COC3OC(COC(=O)CC(=O)O)C(O)C(O)C3O)CCCC2(C)C1CCC1=CCOC1=O (stereo not drawn)	6.34% [at 25.3 µM] (inactive)
CC(C)=CC/C=C(/C)[C@H]1CC[C@]2(C)[C@@H]1[C@H](O)CC1[C@@]3(C)CC[C@H](O)C(C)(C)[C@@H]3[C@@H](O[C@@H]3O[C@H](CO)[C@@H](O)[C@H](O)[C@H]3O[C@@H]3O[C@@H](C)[C@H](O)[C@@H](O)[C@H]3O)C[C@]12C (stereo partly drawn)	3.96% [at 25.3 µM] (inactive)
CCOC(=O)c1ccc(N(C)c2csc(-c3ccccc3)n2)cc1	1.89% (inactive)
COCC(=O)N1CCc2cc(-c3csc(NC(=O)c4cc(OC)cc(OC)c4)n3)ccc21	16.1% (inactive)
